This passage reports binding signal results from article PMC4666376, “Characterisation of aptamer–target interactions by branched selection and high-throughput sequencing of SELEX pools”.

For this assay, the target named is PAI-1 wild type, active (human, UniProt P05121 24-402). Kind of assay: branched SELEX with high-throughput sequencing; PAI-1 immobilised on polyclonal anti-PAI-1 antibody; HBS (10 mM HEPES pH 7.4, 140 mM NaCl), 2 mM MgCl2, 2 mM CaCl2, 0.1% BSA; RNA pool 100 nM; PAI-1 captured on antibody-coated wells; 45 min; binding temperature not stated (PAI-1 capture at room temperature); high values mean tight binding.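 Further: Pool frequency after one selection round with this target divided by frequency before selection.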 Particulars: protein: recombinant; tags: N-terminal His6; structured_RNA; 2'-F pyrimidines.
PAI-1 wild type, active, sequence (P05121 24-402): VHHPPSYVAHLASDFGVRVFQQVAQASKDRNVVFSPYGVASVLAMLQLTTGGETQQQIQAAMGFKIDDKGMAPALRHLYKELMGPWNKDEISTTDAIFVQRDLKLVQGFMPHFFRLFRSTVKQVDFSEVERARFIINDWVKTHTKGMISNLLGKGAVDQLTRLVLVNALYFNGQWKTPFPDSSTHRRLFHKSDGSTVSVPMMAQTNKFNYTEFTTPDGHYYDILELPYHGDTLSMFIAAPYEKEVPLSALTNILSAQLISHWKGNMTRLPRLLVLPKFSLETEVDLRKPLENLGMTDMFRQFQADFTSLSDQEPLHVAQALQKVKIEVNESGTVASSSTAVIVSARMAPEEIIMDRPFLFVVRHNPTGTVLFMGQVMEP
On to “GGGGCCACCAACGACAUUGCUGUGCUAAUCGGUCUUCCGACGCAUAUUCGAAUGUUGAUAUAAAUAGUGCCCAUGGAUC”, for which the binding signal is 0.63 enrichment factor.

“GGGGCCACCAACGACAUUCCUGCAACGUAGGCGCGUAAGCUCCGAUCAAGGAUGUUGAUAUAAAUAGUGCCCAUGGAUC”: the binding signal stood at 0.53 enrichment factor.

With “GGGGCCACCAACGACAUUCGUGUUGUAUCUGUUAUACAGCAUGUUAUUUGUGCGUUGAUAUAAAUAGUGCCCAUGGAUC”, the binding signal amounted to 3.72 enrichment factor.

Consider “GGGGCCACCAACGACAUUCUCGAGAGAGACCUUCCUCGUUAUACGGGGAGUUCGUUGAUAUAAAUAGUGCCCAUGGAUC”, for which the binding signal worked out at 0.56 enrichment factor.

Consider “GGGGCCACCAACGACAUUACGUAGCAUGAUGAGUUUCUCGUCGGCGAUCAGUUGUUGAUAUAAAUAGUGCCCAUGGAUC”, for which the binding signal was determined as 0.98 enrichment factor.

With “GGGGCCACCAACGACAUUUCCGUGAGGAUCUAUGUUGUGGAAAACAACAGUUCGUUGAUAUAAAUAGUGCCCAUGGAUC”, the binding signal worked out at 1.09 enrichment factor.

In the case of “GGGGCCACCAACGACAUUUGUCAACAUAACGUAGAGCAAUUACAGCUCGAUCAGUUGAUAUAAAUAGUGCCCAUGGAUC”, the binding signal was determined as 3.13 enrichment factor.

For the sequence “GGGGCCACCAACGACAUUGAUGAUCACUGUUUCGCGCAGUGCCGUAUAUCGAUGUUGAUAUAAAUAGUGCCCAUGGAUC”, the binding signal amounted to 4.36 enrichment factor.

On to “GGGGCCACCAACGACAUUGAUCAACGAUCACCAUGAUACACAUGGAUCACGUAGUUGAUAUAAAUAGUGCCCAUGGAUC”, for which the binding signal was determined as 0.62 enrichment factor.

For “GGGGCCACCAACGACAUUUGCGUAAGCAUCCUUCGAUGUACCACAUCGAGAUCGUUGAUAUAAAUAGUGCCCAUGGAUC”, the binding signal came out at 1.04 enrichment factor.

With “GGGGCCACCAACGACAUUGACUCCUAGUUAUACCGAUUAGGACUUGUAGAUGCGUUGAUAUAAAUAGUGCCCAUGGAUC”, the binding signal was 0.26 enrichment factor.

On to “GGGGCCACCAACGACAUUCACCACGUAGUGAAACUUUCACGACUAGAAUGUAAGUUGAUAUAAAUAGUGCCCAUGGAUC”, for which the binding signal turned out to be 0.74 enrichment factor.

“GGGGCCACCAACGACAUUAGCAGUCGUAGGCCGUAAUGGCUGACCUGUAUGACGUUGAUAUAAAUAGUGCCCAUGGAUC”: the binding signal is 0.68 enrichment factor.

Take “GGGGCCACCAACGACAUUCACACAACGUAGGCUCGUGAGCCGAUCAGUGAUUAGUUGAUAUAAAUAGUGCCCAUGGAUC”: the binding signal was determined as 0.81 enrichment factor.

“GGGGCCACCAACGACAUUGUCGUAGGCAAGUGUACGAAUCUUUGCUGACCAGUGUUGAUAUAAAUAGUGCCCAUGGAUC”: the binding signal came to 2.67 enrichment factor.

With “GGGGCCACCAACGACAUUCUGGGCCGUAGGCGAUAUUAGCCGAUCCCAGAAGAGUUGAUAUAAAUAGUGCCCAUGGAUC”, the binding signal turned out to be 1.43 enrichment factor.

For the sequence “GGGGCCACCAACGACAUUGCCGUAGGUGCGGGAACACUUCACCGAUCGAUGUUGUUGAUAUAAAUAGUGCCCAUGGAUC”, the binding signal came out at 2.29 enrichment factor.

Regarding “GGGGCCACCAACGACAUUCGCACUGUAGCUAUGUGGAUAGCGACCAGAAUUUCGUUGAUAUAAAUAGUGCCCAUGGAUC”, the binding signal was found to be 2.51 enrichment factor.

For the sequence “GGGGCCACCAACGACAUUUCGCAGCUUCGUAGUACAGGCGCAAGUUGACACAUGUUGAUAUAAAUAGUGCCCAUGGAUC”, the binding signal came out at 1.47 enrichment factor.

On to “GGGGCCACCAACGACAUUUCGACUUGUAGACGAUAUUCGUCGACUCGAAGAGCGUUGAUAUAAAUAGUGCCCAUGGAUC”, for which the binding signal stood at 0.51 enrichment factor.

For the sequence “GGGGCCACCAACGACAUUACACUGUAGCGAGCCAGACUCGCGACCAAAUGCGUUGAUAUAAAUAGUGCCCAUGGAUC”, the binding signal turned out to be 0.89 enrichment factor.

“GGGGCCACCAACGACAUUGCCGUAGGAAUUCGUCCUGAGUUCCGAUCAAUAGCGUUGAUAUAAAUAGUGCCCAUGGAUC”: the binding signal was 0.74 enrichment factor.

Turning to “GGGGCCACCAACGACAUUCUAAGUUCGUCCUACUUACUCUUGUAGGUCUGAAUGUUGAUAUAAAUAGUGCCCAUGGAUC”, the binding signal was 16.4 enrichment factor.

With “GGGGCCACCAACGACAUUGCCGUAGGCGAUAAUACAUCGCUGAUCAUUUGUACGUUGAUAUAAAUAGUGCCCAUGGAUC”, the binding signal worked out at 2.34 enrichment factor.

On to “GGGGCCACCAACGACAUUGCAUCGUAGGCAUAUAGCUGACUGCAAUUUAGGACGUUGAUAUAAAUAGUGCCCAUGGAUC”, for which the binding signal came out at 2 enrichment factor.

Consider “GGGGCCACCAACGACAUUUUACUGUAGAGAAGAAUUACUUCUCGACCAAAUGUGGUUGAUAUAAAUAGUGCCCAUGGAUC”, for which the binding signal turned out to be 0.55 enrichment factor.

Regarding “GGGGCCACCAACGACAUUGUCGUAGGCAGAUAGAUUAUAUCCGCUGACCAGUGUUGAUAUAAAUAGUGCCCAUGGAUC”, the binding signal was determined as 2.25 enrichment factor.

On to “GGGGCCACCAACGACAUUGACCCGUAGUGUCUUACUACGACUUGUAGAUGUUGUUGAUAUAAAUAGUGCCCAUGGAUC”, for which the binding signal was determined as 0.5 enrichment factor.

For the sequence “GGGGCCACCAACGACAUUGCCGUAGUGCAGGGUUGCUUGCAUGAUCAAUUGUUGUUGAUAUAAAUAGUGCCCAUGGAUC”, the binding signal is 2.1 enrichment factor.

With “GGGGCCACCAACGACAUUCAACGACCAGUACGUGUGAGGGCGUACAUCAUGUAGUUGAUAUAAAUAGUGCCCAUGGAUC”, the binding signal stood at 0.37 enrichment factor.

For the sequence “GGGGCCACCAACGACAUUAUUUUCCGGUCGUUUAGGUGUUCAACACUCCGGAUGUUGAUAUAAAUAGUGCCCAUGGAUC”, the binding signal amounted to 8.72 enrichment factor.

Turning to “GGGGCCACCAACGACAUUGUCGUAGCCGGACUCCACCGGUGACCAAUGAGCGUUGAUAUAAAUAGUGCCCAUGGAUC”, the binding signal was found to be 0.57 enrichment factor.

As for “GGGGCCACCAACGACAUUAUGAGCCCUAUCUAUCGACCGAUCAUGUCACGUAGGUUGAUAUAAAUAGUGCCCAUGGAUC”, the binding signal is 1.38 enrichment factor.

As for “GGGGCCACCAACGACAUUGUCGUAGGCGUCAUAUUAUACUUACGCUGACCAAUGUUGAUAUAAAUAGUGCCCAUGGAUC”, the binding signal amounted to 2.09 enrichment factor.

“GGGGCCACCAACGACAUUCGUAACGUAGGGAGUAUUCCCGAUCAGAAUGUACAGUUGAUAUAAAUAGUGCCCAUGGAUC”: the binding signal stood at 0.36 enrichment factor.

As to “GGGGCCACCAACGACAUUGUAGACUUGUCAACGGUCGACUGUCGAUACAUGUGUUGAUAUAAAUAGUGCCCAUGGAUC”, the binding signal worked out at 0.56 enrichment factor.
